Assay results: PubChem BioAssay (NCATS)
Results filed as inconclusive are left out. Activity calls are given as the source filed them. The call rests on the fitted dose curve; in most records, active means well fitted inhibition curve with a large enough effect; inconclusive means small, poorly fitted or top-dose-only effect; inactive means no such curve, though single readings can be large or run the other way.

target: Retinaldehyde dehydrogenase 3 (Homo sapiens) (UniProt P47895); experiment: qHTS for Inhibitors of the Aldehyde Dehydrogenase Family (ALDH1A3) Validation screen (AID 2061312); settings: ALDH1A3 enzyme inhibition qHTS validation, fluorescence; series mostly up to 84.7 µM; activity change, negative = inhibition: at the top concentration; further: nearly all actives have a fitted effect of over 45% in size
On the % scale 0 is the no-effect control and ±100 the full control effect.

Compound	activity change, negative = inhibition
CC[C@H](/C=C/[C@@H](C)[C@H]1CC[C@H]2[C@@H]3CC=C4C[C@@H](O)CC[C@]4(C)[C@H]3CC[C@]12C)C(C)C	-13.7% [at 9.14 µM] (inactive)
O=C1Cc2c([nH]c3ccc(Br)cc23)-c2ncccc2N1	-20.7% (inactive)
CN(C)Cc1ccc(-c2cnn3c(-c4cccc(NC(=O)c5cccc(C(F)(F)F)c5)c4)ccnc23)cc1	15.9% (inactive)
C=CS(=O)(=O)NC1CCN(C(=O)CNc2cc(I)c(Cl)cc2OC)CC1	6.85% (inactive)
O=C(c1ccccc1)c1ccc2nc(NC(=O)c3csc(C4CCN(c5ncnc6ccsc56)CC4)n3)[nH]c2c1	0.726% (inactive)
CN(C)C(CCOc1cccc2ccccc12)c1ccccc1 (stereo not given)	-7.35% (inactive)
CC(C)[C@@](C)(O)[C@@H]1CN(c2nc(-c3[nH]nc4ncccc34)c(F)cc2Cl)CCN1	342% (inactive)
CC(C)n1cnc2c(Nc3cccc(Cl)c3)nc(NCCO)nc21	-10.4% (inactive)
CCC(C)CNCC(=O)N1CCc2sccc2C1COc1cccc(C)c1 (stereo not given)	6.54% (inactive)
CN(C)c1nc(NC2CCC(NC(=O)c3ccc(F)c(F)c3)CC2)nc2ccccc12 (stereo not given)	32.1% (inactive)
CN(c1ccccc1CNc1nc(Nc2ccc3c(c2)CC(=O)N3)ncc1C(F)(F)F)S(C)(=O)=O	-20.4% (inactive)
CC(C)C1CCC(C(=O)N[C@@H](Cc2ccccc2)C(=O)O)CC1 (stereo not given in full)	-25.4% (inactive)
CN(c1nccc(=O)[nH]1)C1CCN(c2nc3ccccc3n2Cc2ccc(F)cc2)CC1	6.78% (inactive)
COc1cc2c(cc1-c1c(C)noc1C)ncc1[nH]c(=O)n(C(C)c3ccccn3)c12 (stereo not given)	10.3% (inactive)
NC(=O)c1nc(Nc2ccccc2)sc1NC(=O)C1CCCCC1	30.6% (inactive)
O=C(Nc1ncc(SCCN2CCCC2)s1)C1(c2ccc(S(=O)(=O)C3CC3)cc2)CC1C1CCCCC1 (stereo not given)	73.8% (inactive)
COc1ccccc1OCCNCC(O)CCOc1cccc2[nH]c3ccccc3c12 (stereo not given)	112% (inactive)
CC(C)(C)CC(C)(C)c1ccc(OCCOCC[N+](C)(C)Cc2ccccc2)cc1	55.7% (inactive)
COc1ccc2nc(-c3cc(OC)c(OC)c(OC)c3)cc(C(=O)NCC(=O)Nc3ccc(C(C)=O)cc3)c2c1	18.6% (inactive)
C#CCNCc1cc2cc(OCc3ccccc3)ccc2[nH]1	47.2% (inactive)

Compound	activity change, negative = inhibition
COc1ccc(C2=NC(c3ccc(Cl)cc3)C(c3ccc(Cl)cc3)N2C(=O)N2CCNC(=O)C2)c(OC(C)C)c1 (stereo not given)	-3.53% (inactive)
Cc1cn(-c2cc(NC(=O)c3ccc(C)c(Nc4nccc(-c5cnccn5)n4)c3)cc(C(F)(F)F)c2)cn1	17.1% (inactive)
COc1ccc(N(C(=O)Nc2c(C)cccc2C)c2cc(Nc3ccc(N4CCN(C)CC4)cc3)ncn2)c(OC)c1	-20.2% (inactive)
CCOC(=O)Nc1nc2ccccc2[nH]1	-25.1% (inactive)
CCCSc1nc(N[C@@H]2C[C@H]2c2ccc(F)c(F)c2)c2nnn([C@@H]3C[C@H](OCCO)[C@@H](O)[C@H]3O)c2n1	-46% (inactive)
CCc1ccccc1OC[C@@H](O)CN[C@H]1CCCc2ccccc21	9.56% (inactive)
Fc1ccc(-n2cc(CCCCN3CCC4(CC3)OCc3ccccc34)c3ccccc32)cc1	55.6% (inactive)
CCN(Cc1ccccc1)C(=O)Cn1c(=O)n(C)c2cnc(-c3ccccc3)nc21	6.15% (inactive)
Cc1nc(Nc2cnn(C3CCNCC3)c2)nc2c1N(C)C(=O)c1cc3ccccc3cc1N2C	162% (inactive)
O=C(NC1Cc2ccccc2N(C[C@@H](O)CO)C1=O)c1cc2cc(Cl)sc2[nH]1 (stereo not given in full)	-16.7% (inactive)
C=CC(=O)Nc1cccc(CN2C(=O)N(c3c(Cl)c(OC)cc(OC)c3Cl)Cc3cnc(NCCCCN(CC)CC)nc32)c1	164% (inactive)
CC(=O)OC1C(=O)C2(C)C(O)CC3OCC3(OC(C)=O)C2C(OC(=O)c2ccccc2)C2(O)CC(OC(=O)C(O)C(NC(=O)c3ccccc3)c3ccccc3)C(C)=C1C2(C)C (stereo not given)	-10.2% (inactive)
COc1ccc2cc1Oc1ccc(cc1)C[C@H]1c3c(cc4c(c3Oc3cc5c(cc3OC)CCN(C)[C@@H]5C2)OCO4)CCN1C	71.9% (inactive)
CCc1cc2c(cc1CC)CC(NCC(O)c1ccc(O)c3[nH]c(=O)ccc13)C2 (stereo not given)	12.3% (inactive)
Cc1ccc(C(=O)N(CCCN)C(c2nc3cc(Cl)ccc3c(=O)n2Cc2ccccc2)C(C)C)cc1 (stereo not given)	145% (inactive)
C=C[C@H]1CN2CC[C@H]1C[C@H]2[C@H](O)c1ccnc2ccc(OC)cc12	42.5% (inactive)
CCC[C@H]1C[C@H](C(=O)N[C@@H]([C@@H]2O[C@@H](SC)[C@@H](O)[C@@H](O)[C@@H]2O)[C@H](C)Cl)N(C)C1	32.2% (inactive)
CC(C)c1nc(CN(C)C(=O)N[C@H](C(=O)N[C@@H](Cc2ccccc2)C[C@H](O)[C@H](Cc2ccccc2)NC(=O)OCc2cncs2)C(C)C)cs1	42.3% (inactive)
OC(CNCCc1c[nH]c2ccccc12)Cn1c2ccccc2c2ccccc21 (stereo not given)	108% (inactive)
CNC1CN(c2ccc3c(=O)c(C(=O)O)cn(-c4nccs4)c3n2)CC1OC (stereo not given)	-0.123% [at 20.1 µM] (inactive)
